Data published in PubChem BioAssay (EPA / NIEHS).
Records with an inconclusive call do not appear. Some compounds were tested as several samples or in several runs, with calls that do not always agree. Active and inactive are the calls of the source. Rule for the calls, unless noted: active = hit-call score of the fitted dose curve at least 0.9, where 1 is the maximum; inactive = score below 0.9.

How the values were obtained:
[1] = CCTE_Mundy_HCI_hNP1_Casp3_7: CCTE's Caspase-Glo 3/7 Assay in human neuroprogenitor cells for Apoptosis, Mundy Lab (AID 2284240)
Outline: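 Luminescent caspase-3/7 readout, 26.5 h post-dose, in human neural progenitor cells from WA09 embryonic stem cells. Cells grew 40–44 h at 37 °C, 5% CO2 before chemical addition. Activity analysed as signal increase over DMSO baseline.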

[2] = CCTE_Mundy_HCI_hNP1_CellTiter: CCTE's Cell Titer-Glo 2 Assay in human neuroprogenitor cells for Viability, Mundy Lab (AID 2284241; active = hit-call score of the fitted dose curve at least 0.9, where 1 is the maximum;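 for AC50: a hit is a drop in ATP luminescence versus DMSO meaning reduced viability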)
Outline: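 Viability read as luminescent ATP content (CellTiter-Glo, 30 min room temperature) twenty-four hours after dosing, relative to DMSO. Cells: WA09-derived hNP1 neuroprogenitors on poly-L-ornithine/laminin, plated 40 to 44 hours before chemical.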

[3] = CCTE_Mundy_HCI_Cortical_Synap_Neur_Matur_NeuronCount: CCTE's Synaptogenesis and Neurite Maturation Assay in rat cortical cells for Neuron Count, Mundy Lab (AID 2284242; active = hit-call score of the fitted dose curve at least 0.9, where 1 is the maximum;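 for AC50: hits reduce neuron count versus DMSO baseline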)
Outline: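 Rat primary cortical cells, AraC added at DIV 5, dosed with media change from DIV 7 to DIV 12. Fixed, Hoechst-stained and immunolabelled for MAP2 and synaptophysin; neuron number counted by high-content imaging, loss fitted versus DMSO.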

[4] = read-out: Collagen III, COL3A1 (gene 1281); test: BSK_MyoF_CollagenIII: BioMAP Diversity Plus: MyoF Assay for Collagen III Biomarker Activity (AID 2284239); conditions: primary human lung fibroblasts
Procedure: (§1) BSK_MyoF is a cell-based, multiplexed-readout assay that uses lung fibroblasts, […], with measurements taken at 24 hours after chemical dosing in a microplate: 96-well plate.BSK_MyoF_CollagenIII is an assay component measured in the BSK_MyoF assay. It measures Collagen III antibody related to regulation of gene expression using ELISA technology.Data from the assay component BSK_MyoF_CollagenIII was analyzed at the endpoint, BSK_MyoF_CollagenIII, in the positive analysis fitting direction relative to DMSO as the negative control and baseline of activity. Using a type of binding reporter, gain or loss-of-signal activity can be used to understand protein changes. […]
(§2) The levels of cell surface (or secreted, indicated by the prefix "s") biomarker endpoints were measured by ELISA. Overt cytotoxicity to cells in confluent adherent cultures (all systems other than the BT system) was assessed by measuring total protein levels using sulforhodamine B (SRB) staining in parallel cultures at the time of biomarker measurements, indicated as SRB endpoints. For proliferation assays for adherent cell types, individual cell types are cultured at sub-confluence and relative cell numbers quantified by SRB staining at time points optimized for each system (48 h: 3C and CASM3C systems; 72 h: BT and HDF3CGF systems; 96 h: SAg system). […] Plates were read after 6 h.

[5] = read-out: Interleukin 17F (IL17F), IL17F (gene 112744); test: BSK_BT_xIL17F: BioMAP Diversity Plus: BT Assay for Interleukin 17F (IL17F) Biomarker Activity (AID 2284243); conditions: primary human B cells with PBMC
Outline: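 Human B cells co-cultured with PBMC; secreted IL-17F quantified by LumineX xMAP 24 hours after chemical dosing. Activity fitted in the positive direction against DMSO negative control as baseline.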

[6] = read-out: Actin alpha 1 (ACTA1), ACTA1 (gene 58); test: BSK_MyoF_ACTA1: BioMAP Diversity Plus: MyoF Assay for Actin alpha 1 (ACTA1) Biomarker Activity (AID 2284244); conditions: primary human lung fibroblasts
Procedure: as §1, with “plate.BSK_MyoF_ACTA1” for “plate.BSK_MyoF_CollagenIII”, “a-SMA” for “Collagen III”, “BSK_MyoF_ACTA1” for “BSK_MyoF_CollagenIII”, “BSK_MyoF_ACTA1,” for “BSK_MyoF_CollagenIII,”
as §2

[7] = read-out: Interleukin 2 (IL2), IL2 (gene 3558); test: BSK_BT_xIL2: BioMAP Diversity Plus: BT Assay for Interleukin 2 (IL2) Biomarker Activity (AID 2284245); conditions: primary human B cells with PBMC
Procedure: BSK_BT is a cell-based, multiplexed-readout assay that uses B cell and peripheral blood mononuclear cells, a human vascular primary cell co-culture, with measurements taken at 24 hours after chemical dosing in a microplate: 96-well plate.BSK_BT_xIL2 is an assay component measured in the BSK_BT assay. It measures secreted IL-2 related to regulation of gene expression using LumineX xMAP technology.Data from the assay component BSK_BT_xIL2 was analyzed at the endpoint, BSK_BT_xIL2, in the positive analysis fitting direction relative to DMSO as the negative control and baseline of activity. Using a type of cytokine quantitation reporter, gain or loss-of-signal activity can be used to understand protein changes. […]
as §2

[8] = read-out: Basic fibroblast growth factor (bFGF), FGF2 (gene 2247); test: BSK_MyoF_bFGF: BioMAP Diversity Plus: MyoF Assay for Basic fibroblast growth factor (bFGF) Biomarker Activity (AID 2284246); conditions: primary human lung fibroblasts
Outline: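 Human lung fibroblast cultures were dosed and measured 24 h later in 96-well format. bFGF biomarker levels quantified by ELISA, with activity fitted in the positive direction against DMSO.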

[9] = read-out: Collagen IV, COL4A1 (gene 1282); test: BSK_MyoF_CollagenIV: BioMAP Diversity Plus: MyoF Assay for Collagen IV Biomarker Activity (AID 2284247); conditions: primary human lung fibroblasts
Outline: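 Primary human lung fibroblasts (MyoF system) dosed 24 h; Collagen IV measured by ELISA. Activity fitted in positive direction against DMSO; cytotoxicity tracked by SRB total-protein staining in parallel cultures.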

[10] = read-out: Plasminogen activator inhibitor-1 (PAI1), SERPINE1 (gene 5054); test: BSK_MyoF_PAI1: BioMAP Diversity Plus: MyoF Assay for Plasminogen activator inhibitor-1 (PAI1) Biomarker Activity (AID 2284256); conditions: primary human lung fibroblasts
Outline: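 Human lung fibroblasts (MyoF system) were exposed to test chemicals for 24 h, then PAI-1 was quantified by ELISA. Activity was fitted in the positive (signal-gain) direction relative to DMSO vehicle as baseline.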

Compound: C=C(C)CN(CC)c1c([N+](=O)[O-])cc(C(F)(F)F)cc1[N+](=O)[O-]
- AC50 [1]: 77.5 µM (active)
- AC50 [2]: 31.5 µM (active)
- AC50 [3]: 8.46 µM (active)

Compound: CO/N=C(/C1=NOCCO1)c1ccccc1Oc1ncnc(Oc2ccccc2Cl)c1F
- AC50 [1]: 90 µM (active)
- AC50 [3]: 1.52 µM (active)

Compound: CCN(CC)c1nc(C)cc(OP(=S)(OC)OC)n1
- AC50 [1]: 75.1 µM (active)
- AC50 [2]: 71.4 µM (active)
- AC50 [3]: 9.92 µM (active)

Compound: N#CN=C1SCCN1Cc1ccc(Cl)nc1
- outcome [1]: inactive
- outcome [2]: inactive

Compound: CS(=O)(=O)c1cc(C(F)(F)F)ccc1C(=O)c1cnoc1C1CC1
- outcome [1]: inactive
- outcome [2]: inactive

Compound: CC1(C)C(C=C(Cl)Cl)C1C(=O)OC(C#N)c1cccc(Oc2ccccc2)c1 (configuration not stated)
- outcome [1]: inactive
- outcome [2]: inactive
- outcome [3]: inactive

Compound: Cc1c(COC(=O)[C@@H]2[C@H](/C=C(\Cl)C(F)(F)F)C2(C)C)cccc1-c1ccccc1
- AC50 [1]: 10.3 µM (active)
- AC50 [2]: 9.1 µM (active)
- AC50 [3]: 2.95 µM (active)

Compound: COC(=O)N(C(=O)N1CO[C@@]2(C(=O)OC)Cc3cc(Cl)ccc3C2=N1)c1ccc(OC(F)(F)F)cc1
- outcome [1]: inactive
- outcome [2]: inactive

Compound: CCNC(=O)NC(=O)C(C#N)=NOC
- outcome [1]: inactive
- outcome [2]: inactive

Compound: COP(=O)(OC)O/C(C)=C/C(=O)N(C)C
- outcome [1]: inactive
- outcome [3]: inactive

Compound: CCOP(=O)(OCC)Oc1nc(Cl)c(Cl)cc1Cl
- AC50 [1]: 50 µM (active)
- outcome [1]: inactive
- outcome [2]: inactive
- outcome [3]: inactive

Compound: COCC(C)N(C(=O)CCl)c1c(C)csc1C (configuration not stated)
- AC50 [4]: 26.2 µM (active)
- AC50 [5]: 23.8 µM (active)
- AC50 [6]: 30.9 µM (active)
- outcome [7]: inactive
- outcome [8]: inactive
- outcome [9]: inactive
- AC50 [10]: 20 µM (active)

Compound: CS(=O)(=O)c1ccc(C(=O)C2C(=O)CCCC2=O)c([N+](=O)[O-])c1
- outcome [1]: inactive
- outcome [2]: inactive

Compound: O=C(Nc1ccccc1-c1ccc(Cl)cc1)c1cccnc1Cl
- outcome [1]: inactive
- outcome [2]: inactive

Compound: COP(=S)(OC)SCn1nnc2ccccc2c1=O
- outcome [1]: inactive
- outcome [2]: inactive

Compound: CN/C(=N\[N+](=O)[O-])NCc1cnc(Cl)s1
- outcome [1]: inactive
- outcome [2]: inactive

Compound: CC(C)(C)C(=O)C(Oc1ccc(Cl)cc1)n1cncn1 (configuration not stated)
- outcome [1]: inactive
- outcome [2]: inactive
- AC50 [3]: 11 µM (active)

Compound: CNC(=O)Oc1cccc2ccccc12
- outcome [1]: inactive
- outcome [2]: inactive
- AC50 [3]: 22.9 µM (active)

Compound: CCSC(=O)N1CCCCCC1
- outcome [1]: inactive
- outcome [2]: inactive
- outcome [3]: inactive
